SMILES strings stand for the structures. The whole screen tested about 330,000 compounds, of which about 4,900 (1.5%) were called active.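 The calls were made as follows: active = inhibition above the mean inhibition across the screen plus 3 SD (cut at about 25% in these data); inactive = the rest.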 Shown is part of a subset that was picked to be rich in actives.

For the assay, the target named is Platelet-activating factor acetylhydrolase (Homo sapiens) (UniProt Q13093). Nature of the assay: inhibition of plasma PAF acetylhydrolase – biochemical, fluorescence polarization, human, primary screen (AID 463082).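 Also: inhibitors block binding of the rhodamine activity-based probe so polarization drops; 0% = enzyme with DMSO and 100% = wells lacking pPAFAH.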 The note with it: recombinant pPAFAH, FP-rhodamine probe fluorescence polarization; at 3.39 µM; stronger effect = higher value. In general terms: Polarisation of emitted light reports the rotation of a fluorescent probe.
Platelet-activating factor acetylhydrolase (Homo sapiens), sequence (Q13093 whole entry, looked up): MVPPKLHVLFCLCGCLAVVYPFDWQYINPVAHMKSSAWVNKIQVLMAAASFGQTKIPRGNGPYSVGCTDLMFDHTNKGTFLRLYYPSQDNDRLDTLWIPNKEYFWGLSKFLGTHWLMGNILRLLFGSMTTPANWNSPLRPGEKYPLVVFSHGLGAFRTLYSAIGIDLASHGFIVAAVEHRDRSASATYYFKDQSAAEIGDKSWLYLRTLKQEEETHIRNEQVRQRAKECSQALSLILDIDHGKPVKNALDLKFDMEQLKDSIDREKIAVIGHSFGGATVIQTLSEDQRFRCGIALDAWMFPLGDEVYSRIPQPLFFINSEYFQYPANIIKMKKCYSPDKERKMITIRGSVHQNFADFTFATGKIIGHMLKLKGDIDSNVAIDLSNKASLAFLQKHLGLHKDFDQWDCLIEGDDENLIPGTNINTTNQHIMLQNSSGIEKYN
With `N#CC1=C(N)C(C#N)(C#N)[C@H](c2ccsc2)[C@H]2COCC=C12`, the inhibition (commonly the change of the read-out against control, counted positive when it falls) was 3.03% (inactive).

`CCOC(=O)c1sc(NC(=O)C2CSC3(C)CCC(=O)N23)nc1C` (stereo not drawn): the inhibition was 0.96% (inactive).

As to `Oc1ccc(N=Nc2nccs2)c(O)c1`, the inhibition is 37.2% (active).

As to `COCCn1c(=O)[nH]c(=O)c2cc(C(=O)c3cc(OC)ccc3O)cnc21`, the inhibition is -1.8% (inactive).

In the case of `CCN(C(=O)COC(=O)c1cc(NS(=O)(=O)c2ccc(Cl)c([N+](=O)[O-])c2)ccc1O)C1CCCCC1`, the inhibition was -1.02% (inactive).

For `O=C(CSc1ncnc2sccc12)NC1CCS(=O)(=O)C1` (stereo not drawn), the inhibition was 4.85% (inactive).

Turning to `COc1ccccc1-n1c(-c2cc(-c3ccco3)[nH]n2)n[nH]c1=S`, the inhibition was 28.5% (active).

With `O=C(Nc1ccc(Cl)cc1)C1c2cccc[n+]2CC(=O)N1Cc1ccc2c(c1)OCO2` (stereo not drawn), the inhibition was 25.9% (active).

With `Nc1ccc2nc3c(=O)[nH]c(=S)[nH]c3nc2c1`, the inhibition is 47.8% (active).

As for `CCN(CC)S(=O)(=O)c1ccc2[nH]cc(C(=O)NCCc3ccccc3)c(=O)c2c1`, the inhibition was -0.23% (inactive).

In the case of `CCN1C(=O)/C(=C2/Sc3ccccc3N2CCCS(=O)(=O)O)SC1=S`, the inhibition is 28.1% (active).

Turning to `O=C(C1CC(=O)N(c2ccc(Br)cc2)C1)N1CCCC1` (stereo not drawn), the inhibition was 2.26% (inactive).

On to `NS(=O)(=O)c1ccc(CNC(=O)c2cccc(Oc3ccccc3)c2)cc1`, for which the inhibition is 4.17% (inactive).

As to `CN(CC(=O)Nc1c(Cl)cccc1Cl)C(=O)CC1OC(=O)c2ccccc21` (stereo not drawn), the inhibition is 1.34% (inactive).

With `O=C(CSC1=Nc2ccccc2C2=NC(CC(=O)NCc3ccco3)C(=O)N12)NCc1ccco1` (stereo not drawn), the inhibition was 5.99% (inactive).

On to `CC(C)(C)OC(=O)NCCCC1=CC2=CC(=O)C(C)(OC(=O)c3ccco3)C(=O)C2=CO1` (stereo not drawn), for which the inhibition is 33.5% (active).

As to `Cc1cc(NC(=O)C(C)N2C(=O)c3ccccc3S2(=O)=O)no1` (stereo not drawn), the inhibition was 5.49% (inactive).

For `CCOc1ccc(N/C(N)=N/c2nc(C)c(C)c(=O)[nH]2)cc1`, the inhibition is 5.08% (inactive).

`Cc1cc(O)c(C(=O)/C=C/c2c(F)c(F)c(F)c(F)c2F)c(=O)o1`: the inhibition was 27.7% (active).

As to `COc1ccc(C(=O)NC(=S)Nc2ccccc2N2CCN(S(C)(=O)=O)CC2)cc1OC`, the inhibition is 51.7% (active).

Turning to `CC(=O)Nc1ccc(S(=O)(=O)N2CCN(C(=O)c3ccccc3F)CC2)cc1`, the inhibition was -5.31% (inactive).

For the molecule `CC/C(O)=C1\C(=O)CC(C)(C)CC1=NCCc1nc2ccccc2[nH]1`, the inhibition is -2.43% (inactive).

`COCCNC(=O)Nc1ccc2nc(-c3ccco3)c(-c3ccco3)nc2c1`: the inhibition was 75.6% (active).

With `CCOC(=O)CSc1nnc(CNC(=O)c2cccs2)n1-c1cc(OC)ccc1OC`, the inhibition is 4.54% (inactive).

Turning to `CC(C)c1ccc(-c2noc(C3CCCN(S(C)(=O)=O)C3)n2)cc1` (stereo not drawn), the inhibition was 26.1% (active).

As for `Cc1ccc(S(=O)(=O)N2CCCCC2)cc1NC(=O)[C@@H]1CCCN1C(=O)c1cccs1`, the inhibition is 4.96% (inactive).

As to `O=C(CC1C(=O)NCCN1CC(c1ccccc1)c1ccccc1)NCCc1cn[nH]c1` (stereo not drawn), the inhibition was 7.44% (inactive).

Regarding `O=S(=O)(Oc1ccccc1C(=S)N1CCOCC1)c1ccc(Cl)cc1`, the inhibition is 4.58% (inactive).

Take `O=C(CNC(=O)c1cc(=O)[nH]c2ccccc12)Nc1ccc(F)c(F)c1`: the inhibition was 0.37% (inactive).

Turning to `N[C@@H](Cc1ccccc1)C(=O)N1CCC(C(=O)NCC(=O)Nc2ccc(F)cc2)CC1`, the inhibition was 2.49% (inactive).

Consider `CN(C)C(=O)c1nc2ccc(Cl)cn2c1CN1CCN(c2ncccn2)CC1`, for which the inhibition is -1.11% (inactive).

Regarding `COc1ccc(S(=O)(=O)NCC(c2ccco2)N2CCOCC2)cc1` (stereo not drawn), the inhibition is -0.61% (inactive).

On to `Cc1ccc(C2(C(F)(F)F)N=C3Sc4cc(C)cc(C)c4N3C(=O)N2)cc1` (stereo not drawn), for which the inhibition was 2.43% (inactive).

For `O=C(COC(=O)Cc1ccc([N+](=O)[O-])cc1)NC1CCCCCC1`, the inhibition was 12.4% (inactive).

On to `CCc1nnc(NC(=O)C2CC(=O)N(c3ccc4c(c3)OCCO4)C2)s1` (stereo not drawn), for which the inhibition was 2.68% (inactive).

For the molecule `C=CCn1cnc2scc(-c3ccccc3)c2c1=O`, the inhibition was 0.46% (inactive).

On to `CCOC(=O)c1c(-c2ccccc2)oc2ccc(OCC(=O)NN)cc12`, for which the inhibition was 3.22% (inactive).

In the case of `CCOC(=O)c1c(C)oc2cc(Sc3ccccc3)c(O)c(O)c12`, the inhibition is 27.6% (active).

Regarding `COC(=O)CN1C(=O)[C@H]2[C@@H](/C=C/c3ccccc3)N3C(=O)CN(Cc4ccccc4)C(=O)[C@@]3(Cc3ccccc3)[C@H]2C1=O`, the inhibition is 3.66% (inactive).

On to `Cc1ccccc1Cn1nc(C)c(NC(=O)C(F)(F)F)c1C`, for which the inhibition was -5.3% (inactive).

Take `CC(=O)c1sc2nc(SCC(=O)N3CCCCC3)[nH]c(=O)c2c1C`: the inhibition is 13.1% (inactive).

On to `CC(C)c1ccc(Nc2nnc(SCC(=O)c3nnc(-c4ccccc4)o3)s2)cc1`, for which the inhibition is 30.8% (active).

Take `O=C(CC1N=C2c3ccccc3N=C(SCc3ccccc3Cl)N2C1=O)NCc1ccco1` (stereo not drawn): the inhibition is 6.79% (inactive).

`CCOc1ccc(OCC)c(-c2c(=O)n(OCc3ccc(Cl)cc3)c3ccccc3[n+]2[O-])c1`: the inhibition is 5.98% (inactive).

On to `O=C(NCc1ccc(F)cc1)C(c1ccccc1)N(C(=O)c1csnn1)C1CC1` (stereo not drawn), for which the inhibition is -2.59% (inactive).

As to `Cc1c(S(=O)(=O)NCc2ccccc2)c(=O)n(C)c(=O)n1C`, the inhibition was 3.56% (inactive).

Consider `Cc1ccc(C(=O)N/C(=C/c2cccs2)C(=O)NCC2CCCO2)cc1` (stereo not drawn), for which the inhibition was -4.31% (inactive).

As to `COCCNc1cc(-c2ccccc2)nc2cc(-c3cccc(F)c3)nn12`, the inhibition is -13.5% (inactive).

As for `CC(C)C(C)(C#N)NC(=O)CSc1nc2scc(-c3ccccc3)c2c(=O)[nH]1` (stereo not drawn), the inhibition is 11.1% (inactive).

On to `COc1cccc(CNc2nc(C(F)(F)F)nc3ccccc23)c1`, for which the inhibition was 2.55% (inactive).

For the molecule `O=C(Cc1ccccc1)NC(=S)Nc1ccc(N2CCCCC2)cc1`, the inhibition is 28.6% (active).

As for `CN(C)c1nccc(NCc2ccccc2)c1C#N`, the inhibition was 5.61% (inactive).

Consider `O=C(O)C(c1ccccc1)N1C(=O)/C(=C\c2ccc(-c3cccc(Cl)c3)o2)SC1=S` (stereo not drawn), for which the inhibition was 70.4% (active).

Consider `CS/C(=C\C(=O)c1ccco1)Nc1ccccc1Cl`, for which the inhibition is 3.63% (inactive).

As for `Cn1c(=O)c2c(nc(N3CCCCCC3)n2CC(O)COc2ccc(Cl)cc2)n(C)c1=O` (stereo not drawn), the inhibition is 4.56% (inactive).

For `S=C(NCCc1ccccc1)NCC1CCCO1` (stereo not drawn), the inhibition was 3.38% (inactive).

Regarding `C/C(=N\Nc1cccc(C(=O)O)c1)c1ccc2c(c1)Nc1ccccc1S2`, the inhibition was 32.8% (active).

Take `CCOC(=O)C1CCN(Cc2coc3ccc(Cl)cc3c2=O)CC1`: the inhibition was -3.13% (inactive).

`O=C(O)/C(=C/c1cccnc1)NC(=O)c1ccccc1`: the inhibition was -3.24% (inactive).

With `Cc1cc(C)cc(NC(=O)NCc2ccccn2)c1`, the inhibition is 1.23% (inactive).

As to `COc1ccc(S(=O)(=O)N2CCN(C)CC2)c(C)c1`, the inhibition was -1.79% (inactive).

As to `O=C(N[C@@H]1C/C=C\C[C@@H](CC(=O)N(CCO)Cc2ccccc2)C(=O)N[C@H](Cc2ccccc2)COC1=O)OCC1c2ccccc2-c2ccccc21`, the inhibition was 7.18% (inactive).

Regarding `COCCNC(=O)c1snc2ccc(Cl)cc12`, the inhibition was -0.4% (inactive).

Regarding `CNC(=S)NNC(=O)c1oc2nc(-c3ccccc3)cc(-c3ccco3)c2c1N`, the inhibition was 11% (inactive).

As for `Cc1ccc(/C=N/NC(=S)Nc2cccc(S(=O)(=O)N(C)C)c2)o1`, the inhibition was 6.2% (inactive).

Turning to `NC(=O)NC(=O)CSc1nc2cc([N+](=O)[O-])ccc2n1-c1cccc(C(F)(F)F)c1`, the inhibition was 18.1% (inactive).

As for `S=C(NCC1CCCO1)N1CCN(c2ccc(Cl)c(Cl)c2)CC1` (stereo not drawn), the inhibition is 14.9% (inactive).

Turning to `O=C(Nc1ccccc1)c1ccc2nsnc2c1`, the inhibition was -5.05% (inactive).

In the case of `CCCCn1c(N)c(N(CC(C)C)C(=O)c2cnc(C)cn2)c(=O)[nH]c1=O`, the inhibition was 7.57% (inactive).

As for `CC(C)C[C@H](NC(=O)N1CCn2c1nc1ccccc12)C(=O)NC1CC1`, the inhibition was 1.86% (inactive).

As to `Cc1cc(-c2csc(N)n2)c(C)n1Cc1ccccc1`, the inhibition is 12.4% (inactive).

Regarding `Cc1c(CC(=O)N2CCN(C(=O)C3COc4ccccc4O3)CC2)c(=O)oc2c(O)c(O)ccc12` (stereo not drawn), the inhibition is 80.7% (active).

Turning to `Cc1nn(CC(=O)Nc2ccc3c(c2)OCO3)c(C)c1[N+](=O)[O-]`, the inhibition was -3.11% (inactive).

For `Cc1ccc(C(=O)N/C(=C\c2ccco2)C(=O)NC2CCS(=O)(=O)C2)cc1` (stereo not drawn), the inhibition was -1.45% (inactive).

Turning to `CC(=O)N(C)c1ccc(NC(=O)C(F)(F)F)cc1`, the inhibition is -4.77% (inactive).

In the case of `CCOC(=O)CNC(=O)/C(=C\c1ccc(F)cc1)NC(=O)c1ccccc1`, the inhibition is -2.32% (inactive).

Turning to `N#CC1=C(N)N(c2ccc(F)cc2)C(=O)C1`, the inhibition was -0.02% (inactive).

Take `CN(C(=O)CSc1nnc(-c2ccc3c(c2)OCO3)o1)C1CCS(=O)(=O)C1` (stereo not drawn): the inhibition is -3.28% (inactive).

`CC(=O)Nc1ccc(OCCC[n+]2cccc(C(=O)[O-])c2)cc1`: the inhibition was -0.37% (inactive).

Take `Nc1scc(-c2ccncc2)c1Cl`: the inhibition is 5.7% (inactive).

Consider `Cc1cccc(Cn2cnc3c(N)c(C)c(C)cc32)c1`, for which the inhibition was 9.5% (inactive).

Turning to `O=C(COc1coc(CN2CCN(c3ccccc3)CC2)cc1=O)N1CCc2ccccc21`, the inhibition is -5.69% (inactive).

Regarding `CCOC(=O)C1=C(C)OC(N)=C(C#N)C1c1cncc(-c2ccc(F)cc2)c1` (stereo not drawn), the inhibition is 2.24% (inactive).

As for `COc1ccccc1C(=O)Nc1cccc(C(=O)N2CCOCC2)c1`, the inhibition is -0.6% (inactive).

As for `Cc1cc2nc3c(=O)n(Cc4ccccc4)c(=O)[nH]c3nc2cc1N`, the inhibition is 59.1% (active).

As to `Cc1cc(C)cc(OCC(=O)Nc2ccc(N3CCOCC3)cc2N2CCOCC2)c1`, the inhibition was 4.92% (inactive).

For `COC(=O)c1c(NC(C)=O)sc(C(=O)Nc2ccccc2OC)c1C`, the inhibition was -5.75% (inactive).

Take `Cc1cccc(C)c1N1CCN(S(=O)(=O)N2CCCCC2)CC1`: the inhibition is 0.66% (inactive).

These data come from PubChem BioAssay AID463082 (The Scripps Research Institute Molecular Screening Center, 2010).
